Experimental findings from PubChem BioAssay (Tox21) are described below.

Assay [1] can be described thus: qHTS assay to identify aromatase inhibitors - cell viability counter screen (AID 743084).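 Note: cells stimulated with testosterone during compound exposure; nearly all actives have a fitted effect of over 55% in size.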 Note: potency is the fitted concentration of half-maximal effect. In general terms: Quantitative high-throughput screening tests each substance at several concentrations.
Assay [2] deals with Aryl hydrocarbon receptor (Homo sapiens) (UniProt P35869). Kind of assay: qHTS assay to identify small molecule that activate the aryl hydrocarbon receptor (AhR) signaling pathway (AID 743085).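 Note: HG2L7.5c1 human HepG2 liver cells with stably integrated DRE-driven firefly reporter; series mostly up to about 70 µM; nearly all actives have a fitted effect of over 15% in size.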 Summed up: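 Luminescence read-out: ONE-Glo reagent, 30 min at room temperature, in HG2L7.5c1 HepG2 reporter cells treated 24 h at 37C. Viability was measured beforehand by CellTiter-Fluor fluorescence after 30 min at 37C.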
Chain of Aryl hydrocarbon receptor (Homo sapiens) (P35869 whole entry, looked up): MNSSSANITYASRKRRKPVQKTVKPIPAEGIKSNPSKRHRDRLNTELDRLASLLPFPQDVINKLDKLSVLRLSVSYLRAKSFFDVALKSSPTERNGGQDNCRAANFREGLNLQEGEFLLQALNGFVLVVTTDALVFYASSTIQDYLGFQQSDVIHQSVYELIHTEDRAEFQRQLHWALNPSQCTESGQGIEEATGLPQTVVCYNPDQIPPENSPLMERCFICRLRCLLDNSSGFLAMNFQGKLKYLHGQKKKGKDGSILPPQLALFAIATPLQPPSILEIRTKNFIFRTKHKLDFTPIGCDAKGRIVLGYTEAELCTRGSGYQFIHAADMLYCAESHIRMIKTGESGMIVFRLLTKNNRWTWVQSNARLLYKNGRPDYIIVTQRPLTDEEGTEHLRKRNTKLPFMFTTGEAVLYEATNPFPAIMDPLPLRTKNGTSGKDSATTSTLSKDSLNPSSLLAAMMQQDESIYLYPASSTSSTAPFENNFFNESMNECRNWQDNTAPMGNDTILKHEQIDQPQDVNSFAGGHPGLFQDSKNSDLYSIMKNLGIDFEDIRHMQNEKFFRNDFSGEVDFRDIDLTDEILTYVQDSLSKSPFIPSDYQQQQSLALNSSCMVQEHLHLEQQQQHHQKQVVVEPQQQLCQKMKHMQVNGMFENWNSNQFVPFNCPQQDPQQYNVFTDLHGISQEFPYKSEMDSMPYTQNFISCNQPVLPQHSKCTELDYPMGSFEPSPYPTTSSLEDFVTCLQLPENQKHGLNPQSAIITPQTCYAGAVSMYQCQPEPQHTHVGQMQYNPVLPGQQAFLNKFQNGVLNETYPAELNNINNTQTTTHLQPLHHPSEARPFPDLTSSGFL

Assay [3] is described as follows: qHTS assay to identify small molecule that activate the aryl hydrocarbon receptor (AhR) signaling pathway - cell viability counter screen (AID 743086).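 Note: HepG2 liver cells carrying the AhR DRE luciferase reporter; series mostly up to about 70 µM; nearly all actives have a fitted effect of over 45% in size.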 Summed up:
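HepG2-AhR-luc (HG2L7.5c1) cells, 4000/well, treated 24 h at 37 C with compound; viability measured as CellTiter-Fluor fluorescence after 30 min in the same wells as the luciferase read.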

Assay [4] in a line: qHTS assay for small molecule activators of the heat shock response signaling pathway - cell viability counter screen (AID 743209). Note: nearly all actives have a fitted effect of over 50% in size. Summed up: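 Cytotoxicity counter screen run in the same wells as the heat-shock bla reporter assay: HeLa HSE-bla cells, 5 h compound exposure at 37 C, viability read by CellTiter-Glo luminescence.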
The nature of assay [5]: qHTS assay for small molecule activators of the heat shock response signaling pathway (AID 743210; active = well fitted activation curve with a large enough effect in the signal ratio in the repeat runs, with a control signal flat, not every such curve was filed as active; the % refers to the signal ratio; note: series mostly up to about 63 µM). Summed up: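 Beta-lactamase reporter read-out: FRET substrate fluorescence after 2.5 h at RT, following 5 h compound treatment at 37 C of HeLa cells carrying HSE-driven bla reporter; quantitative HTS format.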
The nature of assay [6]: qHTS assay to identify small molecule agonists of the peroxisome proliferator-activated receptor delta (PPARd) signaling pathway - cell viability counter screen (AID 743211). Note: nearly all actives have a fitted effect of over 55% in size. Note: potency is the fitted concentration of half-maximal effect. Summed up: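 Read-out: CellTiter-Glo luminescence, 30 min RT, measured in the same wells as the beta-lactamase reporter. Cells: GeneBLAzer PPAR delta UAS-bla HEK293H, 3000 cells/well, compound exposure 17 h at 37C.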

Assay [7] addresses Peroxisome proliferator-activated receptor delta (Homo sapiens) (UniProt Q03181). Description: qHTS assay to identify small molecule agonists of the peroxisome proliferator-activated receptor delta (PPARd) signaling pathway (AID 743212; calls by dose curve). The method, boiled down: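 Read-out: beta-lactamase FRET fluorescence after 2 h room-temperature incubation with LiveBLAzer B/G substrate. Cells were HEK293H carrying a UAS-bla reporter for PPARd, treated at 37 C with DMSO-dissolved compounds.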

A short description of assay [8]: qHTS assay to identify small molecule antagonists of the peroxisome proliferator-activated receptor delta (PPARd) signaling pathway - cell viability counter screen (AID 743213). Note: nearly all actives have a fitted effect of over 50% in size. Note: potency is the fitted concentration of half-maximal effect. The method, boiled down:
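PPARd-bla HEK293H cells (3000/well) got compound plus 300 nM L165041 agonist for 17 h at 37 C. Viability in the same wells came from CellTiter-Glo luminescence after 30 min at room temperature.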

Assay [9] deals with Peroxisome proliferator-activated receptor delta (Homo sapiens) (UniProt Q03181). Description: qHTS assay to identify small molecule antagonists of the peroxisome proliferator-activated receptor delta (PPARd) signaling pathway (AID 743215; active = well fitted inhibition curve with a large enough effect in the signal ratio in the repeat runs, not every such curve was filed as active; the % refers to the signal ratio;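 note: cells stimulated with agonist L165041 at 300 nM final during compound exposure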; note: potency is the fitted concentration of half-maximal effect). Summed up: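 Agonist L165041 (300 nM final) added with compound to PPARd-bla HEK293H UAS-bla reporter cells; 17 h incubation at 37 C. Read-out: LiveBLAzer FRET substrate, 2 h at room temperature, fluorescence intensity.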
Chain of Peroxisome proliferator-activated receptor delta (Homo sapiens) (Q03181 whole entry, looked up): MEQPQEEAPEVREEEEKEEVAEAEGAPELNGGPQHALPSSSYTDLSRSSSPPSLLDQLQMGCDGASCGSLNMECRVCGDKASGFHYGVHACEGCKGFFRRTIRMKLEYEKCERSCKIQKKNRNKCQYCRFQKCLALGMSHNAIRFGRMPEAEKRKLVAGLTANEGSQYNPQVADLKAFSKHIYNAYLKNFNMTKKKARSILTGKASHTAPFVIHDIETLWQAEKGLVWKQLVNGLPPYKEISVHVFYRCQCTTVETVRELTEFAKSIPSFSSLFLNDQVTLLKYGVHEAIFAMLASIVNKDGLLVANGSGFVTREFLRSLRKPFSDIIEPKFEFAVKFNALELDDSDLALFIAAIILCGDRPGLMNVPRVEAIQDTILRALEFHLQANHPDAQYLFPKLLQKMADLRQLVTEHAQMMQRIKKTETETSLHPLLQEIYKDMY

Assay [10] in a line: qHTS assay to identify small molecule agonists of the farnesoid-X-receptor (FXR) signaling pathway - cell viability counter screen (AID 743218). Note: nearly all actives have a fitted effect of over 45% in size. The method, boiled down:
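Viability counter screen in the same wells: CellTiter-Glo luminescence, 30 min room-temperature incubation, measured after the beta-lactamase read. Cells were GeneBLAzer FXR-UAS-bla HEK 293T, compound-treated 16 h at 37C.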

In assay [11] the target is Vitamin D3 receptor (Homo sapiens) (UniProt P11473). Kind of assay: qHTS assay to identify small molecule agonists of the vitamin D receptor (VDR) signaling pathway (AID 743222; calls by dose curve). The method, boiled down:
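Agonist mode, beta-lactamase reporter: fluorescence from LiveBLAzer B/G FRET substrate (2 h, room temperature) read after 16 h compound treatment at 37 C of VDR-bla cells, which were pre-incubated 4 h after seeding.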

The target is the same in assay [12]. Kind of assay: qHTS assay to identify small molecule antagonists of the vitamin D receptor (VDR) signaling pathway (AID 743223; active = well fitted inhibition curve with a large enough effect in the signal ratio in the repeat runs, not every such curve was filed as active; the % refers to the signal ratio). The method, boiled down: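 Beta-lactamase reporter read-out: FRET substrate fluorescence after 2 h at room temperature, following 16 h exposure of VDR-bla cells to test compound plus 3 nM (final) 1alpha,25-dihydroxyvitamin D3 agonist at 37C.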

Assay [13] concerns the target Peroxisome proliferator-activated receptor gamma (Homo sapiens) (UniProt P37231). Description: qHTS assay to identify small molecule agonists of the peroxisome proliferator-activated receptor gamma (PPARg) signaling pathway (AID 743094; active = well fitted activation curve with a large enough effect in the signal ratio in the repeat runs, not every such curve was filed as active; the % refers to the signal ratio). The method, boiled down:
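Agonist activity was taken from a beta-lactamase reporter (FRET substrate, 1 h at room temperature) in HEK293H cells carrying a PPARg UAS-bla construct. Compounds in DMSO were incubated 17 h at 37C after a 5 h cell pre-incubation.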

For assay [14] the target is unchanged. Kind of assay: qHTS assay to identify small molecule antagonists of the peroxisome proliferator-activated receptor gamma (PPARg) signaling pathway (AID 743191; calls by dose curve; note: nearly all actives have a fitted effect of over 30% in size; note: potency is the fitted concentration of half-maximal effect). Summed up: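 GeneBLAzer PPARg UAS-bla HEK293H cells, 5 h post-plating, exposed to compounds 17 h at 37C. LiveBLAzer B/G FRET substrate added for 1 h at room temperature; beta-lactamase reporter read by fluorescence intensity.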

The nature of assay [15]: qHTS assay to identify small molecule antagonists of the farnesoid-X-receptor (FXR) signaling pathway - cell viability counter screen (AID 743221; active = well fitted cell-killing curve with a large enough effect in the repeat runs, not every such curve was filed as active; note: nearly all actives have a fitted effect of over 50% in size). The method, boiled down:
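HEK 293T FXR-bla cells, 5 h pre-incubation; compound + CDCA 50 uM final, 16 h, 37 C; beta-lactamase FRET read first, then CellTiter-Glo luminescence, 30 min RT.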

Assay [16] can be described thus: qHTS assay to identify small molecule antagonists of the peroxisome proliferator-activated receptor gamma (PPARg) signaling pathway - cell viability counter screen (AID 743194). Note: nearly all actives have a fitted effect of over 55% in size. Note: potency is the fitted concentration of half-maximal effect. The conditions noted are these: Potency: co-treated with 50 nM rosiglitazone. The method, boiled down: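 Cytotoxicity counter screen in PPARg-bla HEK293H cells, same wells as reporter assay. Compounds plus 50 nM rosiglitazone (final) for 17 h at 37 C, then viability read by CellTiter-Glo luminescence.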

The nature of assay [17]: qHTS assay for small molecule agonists of the antioxidant response element (ARE) signaling pathway - cell viability counter screen (AID 743203; calls by dose curve; note: nearly all actives have a fitted effect of over 55% in size; note: potency is the fitted concentration of half-maximal effect). The method, boiled down: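 Viability counter screen: CellTiter-Glo luminescence, read after 30 min at room temperature, in ARE-bla HepG2 wells. Compound exposure lasted 16 h at 37C/5% CO2, following a 5 h pre-incubation of the cells after plating.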

Assay [18] has as its target Bile acid receptor (Homo sapiens) (UniProt Q96RI1). Kind of assay: qHTS assay to identify small molecule agonists of the farnesoid-X-receptor (FXR) signaling pathway (AID 743220; active = well fitted activation curve with a large enough effect in the signal ratio in the repeat runs, not every such curve was filed as active; the % refers to the signal ratio). Summed up: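 FXR-UAS-bla HEK 293T cells carrying a UAS-driven beta-lactamase reporter were plated for 5 h at 37C/5% CO2, then exposed to DMSO-dissolved Tox21 10K compounds for 16 h at 37C. A LiveBLAzer B/G FRET substrate was loaded for 2 h at room temperature before fluorescence reading.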

Assay [19] can be described thus: qHTS assay for small molecule agonists of the antioxidant response element (ARE) signaling pathway (AID 743202; active = well fitted activation curve with a large enough effect in the signal ratio in the repeat runs, not every such curve was filed as active; the % refers to the signal ratio; note: potency is the fitted concentration of half-maximal effect). The method, boiled down:
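HepG2 ARE-bla reporter line, 2,000 cells/well; 5 h preincubation 37 C/5% CO2; compound (DMSO) 16 h 37 C; B/G FRET substrate 2 h RT; fluorescence intensity.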

Assay [20] deals with Bile acid receptor (Homo sapiens) (UniProt Q96RI1). Kind of assay: qHTS assay to identify small molecule antagonists of the farnesoid-X-receptor (FXR) signaling pathway (AID 743217; active = well fitted inhibition curve with a large enough effect in the signal ratio in the repeat runs, not every such curve was filed as active; the % refers to the signal ratio). Summed up: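 Antagonist mode: chenodeoxycholic acid at 50 uM final stimulates a UAS-driven beta-lactamase reporter in HEK 293T FXR-bla cells during 16 h, 37C compound exposure. Read-out is FRET substrate fluorescence after 2 h at room temperature.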
Chain of Bile acid receptor (Homo sapiens) (Q96RI1 whole entry, looked up): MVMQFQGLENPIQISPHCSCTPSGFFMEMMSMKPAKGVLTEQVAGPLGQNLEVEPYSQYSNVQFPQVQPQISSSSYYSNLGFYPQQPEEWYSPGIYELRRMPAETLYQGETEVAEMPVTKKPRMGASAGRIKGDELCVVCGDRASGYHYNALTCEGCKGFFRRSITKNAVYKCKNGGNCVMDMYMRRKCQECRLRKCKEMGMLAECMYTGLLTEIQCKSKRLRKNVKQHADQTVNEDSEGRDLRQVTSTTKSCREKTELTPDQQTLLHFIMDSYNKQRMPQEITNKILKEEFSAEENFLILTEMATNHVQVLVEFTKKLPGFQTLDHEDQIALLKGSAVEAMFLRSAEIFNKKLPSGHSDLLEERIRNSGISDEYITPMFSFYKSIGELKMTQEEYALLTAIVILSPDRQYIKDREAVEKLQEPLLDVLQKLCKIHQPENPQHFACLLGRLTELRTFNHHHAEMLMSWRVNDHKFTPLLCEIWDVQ

SMILES strings stand for the structures. Inconclusive results are not listed. Activity calls are given as the source filed them. Unless noted, calls come from the whole dose curve; as a rule, active = well fitted curve in the direction sought with a large enough effect in the repeat runs; inconclusive = weak or mixed curves; inactive = no such curve, though single readings can be large; an effect the other way counts as inactive or inconclusive.

Chain of Peroxisome proliferator-activated receptor gamma (Homo sapiens) (P37231 whole entry, looked up): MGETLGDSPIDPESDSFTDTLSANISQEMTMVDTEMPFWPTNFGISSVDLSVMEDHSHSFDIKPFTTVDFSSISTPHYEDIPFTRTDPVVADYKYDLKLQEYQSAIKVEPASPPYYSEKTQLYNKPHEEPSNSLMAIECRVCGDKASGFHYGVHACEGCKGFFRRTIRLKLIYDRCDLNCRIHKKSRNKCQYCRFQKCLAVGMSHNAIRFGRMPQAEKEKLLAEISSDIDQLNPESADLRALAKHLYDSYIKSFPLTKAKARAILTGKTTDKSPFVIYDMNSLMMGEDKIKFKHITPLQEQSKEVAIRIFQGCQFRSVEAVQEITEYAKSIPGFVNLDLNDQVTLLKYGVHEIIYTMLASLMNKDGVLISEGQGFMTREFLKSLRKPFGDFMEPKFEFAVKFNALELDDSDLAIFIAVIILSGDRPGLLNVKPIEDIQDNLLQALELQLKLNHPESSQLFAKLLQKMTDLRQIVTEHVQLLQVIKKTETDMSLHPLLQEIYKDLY
Chain of Vitamin D3 receptor (Homo sapiens) (P11473 whole entry, looked up): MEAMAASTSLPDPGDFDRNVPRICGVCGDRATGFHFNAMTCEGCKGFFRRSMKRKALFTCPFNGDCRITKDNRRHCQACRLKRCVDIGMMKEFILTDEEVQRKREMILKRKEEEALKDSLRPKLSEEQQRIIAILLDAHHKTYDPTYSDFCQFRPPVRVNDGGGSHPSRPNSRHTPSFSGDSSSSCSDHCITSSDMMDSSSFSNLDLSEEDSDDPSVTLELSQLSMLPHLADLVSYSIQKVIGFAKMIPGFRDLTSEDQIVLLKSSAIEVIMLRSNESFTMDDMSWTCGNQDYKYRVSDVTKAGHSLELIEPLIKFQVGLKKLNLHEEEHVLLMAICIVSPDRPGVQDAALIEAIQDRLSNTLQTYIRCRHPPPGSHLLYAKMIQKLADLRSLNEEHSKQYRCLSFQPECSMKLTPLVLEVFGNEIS

`COC(=O)C(Br)CBr` (configuration not stated): the Potency entry in assay [1], in assay [2], in assay [3], in assay [4], in [6] and in assay [8] was “inactive” each time. The Potency entry in assay [9] and in assay [10] was “inactive” in each case. Moreover, the compound was classed as inactive in assay [5], in assay [7], in assay [11] and in assay [12].
Consider `CC(c1ccc(O)cc1)(c1ccc(O)cc1)c1ccc(O)cc1`, for which the Potency entry in [1], in assay [2], in assay [13], in assay [4], in [8] and in assay [15] was “inactive” in each case. The figures for the Potency in assay [14] and in [9] were 21.9 µM (active) and 4.9 µM (active), respectively. For the same compound, the result in [11] was inactive.
Consider `C/C=C/C=O`, for which the Potency result in assay [1], in assay [3], in assay [13], in assay [14], in assay [16] and in assay [17] was “inactive” each time. Moreover, the Potency entry in assay [4], in assay [6], in assay [8], in assay [10] and in assay [15] was “inactive” each time. Moreover, the result in assay [5], in assay [11] and in assay [12] was inactive.
As to `c1cc2ccc3cccc4ccc(c1)c2c34`, the Potency result in assay [1], in assay [2], in assay [4] and in [15] was “inactive” in each case.
As for `CC(C)N(C(=O)COc1nnc(C(F)(F)F)s1)c1ccc(F)cc1`, the Potency entry in assay [1], in [3], in [13], in assay [16] and in assay [17] was “inactive” in each case. For the same compound, the Potency in assay [14] was 7.76 µM (active). Also, the result in [7] and in [18] was inactive.
With `O=C=Nc1ccc(Cl)cc1`, the Potency result in assay [1], in [3], in [13], in assay [14], in assay [16] and in [17] was “inactive” throughout. The Potency result in assay [4], in assay [6] and in [15] was “inactive” throughout. For the same compound, in assay [19], the Potency was 43.3 µM (active). In addition, the outcome in assay [7] and in assay [11] was inactive.
Consider `CCOP(=S)(OCC)SCn1nnc2ccccc2c1=O`, for which the Potency was 54.5 µM (active) in [1], 43.6 µM (active) in [16], 3.06 µM (active) in assay [19] and 54.9 µM (active) in [8]. Further, the Potency entry in [2] and in [13] was “inactive” in each case.
`Oc1ccc(Cl)c(Cl)c1Cl`: the Potency result in [1], in assay [3], in assay [13], in assay [16], in [4] and in assay [6] was “inactive” each time. Also, the Potency entry in assay [8], in assay [9] and in assay [10] was “inactive” throughout. Moreover, the compound was called inactive in assay [5], in assay [7], in [18], in assay [11] and in assay [12].
`CCCCNP(N)(N)=S`: the Potency entry in [1], in assay [3], in [13], in assay [14], in assay [16] and in assay [19] was “inactive” each time. For the same compound, the Potency entry in [17], in assay [4], in assay [6], in [8], in assay [9] and in assay [20] was “inactive” in each case. In addition, the Potency entry in [15] is “inactive”. For the same compound, the call in assay [5], in [7], in assay [18], in assay [11] and in assay [12] was inactive.
For `CN1[C@@H]2CC[C@H]1CC(OC(=O)c1cc(Cl)cc(Cl)c1)C2` (some centres not stated), the Potency result in [1], in assay [2], in [13], in assay [14], in assay [6] and in assay [9] was “inactive” throughout. The outcome in assay [5] and in [7] was inactive.
Consider `OC(c1ccc(Cl)cc1)(c1ccc(Cl)cc1)c1cccnc1`, for which the Potency entry in [1], in assay [2], in assay [3], in assay [8], in assay [9] and in assay [15] was “inactive” each time. The Potency was 61.1 µM (active) in assay [17] and 54.9 µM (active) in assay [6]. Besides, the compound was called inactive in assay [7], in assay [18], in assay [11] and in assay [12].
